Measurements from the supplement of paper PMC4466140.

Legend:
Assay in all cases: SPOT peptide array binding signal intensity (averaged, normalized) (arbitrary units (background-subtracted, floor 0; scale differs between SH3 domains)); higher = stronger binding of the SH3 domain to the peptide
AgAbp1 = molecular target: AgAbp1
Outline: (§1)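 Detection of bound protein relied on anti-GST antibody, an HRP anti-mouse secondary and luminol, with imaging and quantification in Genespotter. The bound protein was GST-fused SH3 domains from four yeast species, incubated at 10 μg/ml overnight at 4°C in TBS-based blocking buffer on cellulose membranes carrying synthetic 15-mer peptides with cysteines replaced by serines. Binding signal is normalized, background-subtracted spot intensity averaged over replicates, in arbitrary units that differ between domains.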

AgBbc1 = molecular target: AgBbc1
Outline: as §1

AgBem1-D1 = molecular target: AgBem1-D1
Outline: as §1

AgBzz1-D1 = molecular target: AgBzz1-D1
Outline: as §1

AgBzz1-D2 = molecular target: AgBzz1-D2
Outline: as §1

AgCyk3 = molecular target: AgCyk3
Outline: as §1

AgFus1 = molecular target: AgFus1
Outline: as §1

AgHof1 = molecular target: AgHof1
Outline: as §1

AgHse1 = molecular target: AgHse1
Outline: as §1

AgLsb1 = molecular target: AgLsb1
Outline: as §1

AgLsb4 = molecular target: AgLsb4
Outline: as §1

AgMyo5 = molecular target: AgMyo5
Outline: as §1

AgNbp2 = molecular target: AgNbp2
Outline: as §1

AgRvs167 = molecular target: AgRvs167
Outline: as §1

AgSho1 = molecular target: AgSho1
Outline: as §1

AgSla1-D1-D2 = molecular target: AgSla1-D1-D2
Outline: as §1

AgSla1-D3 = molecular target: AgSla1-D3
Outline: as §1

CaAbp1-D1 = molecular target: CaAbp1-D1
Outline: as §1

CaAbp1-D2 = molecular target: CaAbp1-D2
Outline: as §1

CaBbc1 = molecular target: CaBbc1
Outline: as §1

CaBem1-D1 = molecular target: CaBem1-D1
Outline: as §1

CaBzz1-D1 = molecular target: CaBzz1-D1
Outline: as §1

CaBzz1-D2 = molecular target: CaBzz1-D2
Outline: as §1

CaCyk3 = molecular target: CaCyk3
Outline: as §1

CaFus1 = molecular target: CaFus1
Outline: as §1

CaHof1 = molecular target: CaHof1
Outline: as §1

CaHse1 = molecular target: CaHse1
Outline: as §1

CaLsb1 = molecular target: CaLsb1
Outline: as §1

CaLsb4 = molecular target: CaLsb4
Outline: as §1

CaMyo5 = molecular target: CaMyo5
Outline: as §1

CaNbp2 = molecular target: CaNbp2
Outline: as §1

CaRvs167 = molecular target: CaRvs167
Outline: as §1

CaRvs167-3 = molecular target: CaRvs167-3
Outline: as §1

CaSho1 = molecular target: CaSho1
Outline: as §1

CaSla1-D1-D2 = molecular target: CaSla1-D1-D2
Outline: as §1

CaSla1-D3 = molecular target: CaSla1-D3
Outline: as §1

ScAbp1 = molecular target: ScAbp1
Outline: as §1

ScBbc1 = molecular target: ScBbc1
Outline: as §1

ScBem1-D1 = molecular target: ScBem1-D1
Outline: as §1

ScBzz1-D1 = molecular target: ScBzz1-D1
Outline: as §1

ScBzz1-D2 = molecular target: ScBzz1-D2
Outline: as §1

ScCyk3 = molecular target: ScCyk3
Outline: as §1

ScFus1 = molecular target: ScFus1
Outline: as §1

ScHof1 = molecular target: ScHof1
Outline: as §1

ScHse1 = molecular target: ScHse1
Outline: as §1

ScLsb1 = molecular target: ScLsb1
Outline: as §1

ScLsb2 = molecular target: ScLsb2
Outline: as §1

ScLsb3 = molecular target: ScLsb3
Outline: as §1

ScLsb4 = molecular target: ScLsb4
Outline: as §1

ScMyo3 = molecular target: ScMyo3
Outline: as §1

ScMyo5 = molecular target: ScMyo5
Outline: as §1

ScNbp2 = molecular target: ScNbp2
Outline: as §1

ScPex13 = molecular target: ScPex13
Outline: as §1

ScRvs167 = molecular target: ScRvs167
Outline: as §1

ScSho1 = molecular target: ScSho1
Outline: as §1

ScSla1-D1-D2 = molecular target: ScSla1-D1-D2
Outline: as §1

ScSla1-D3 = molecular target: ScSla1-D3
Outline: as §1

SpAbp1-D1 = molecular target: SpAbp1-D1
Outline: as §1

SpBbc1 = molecular target: SpBbc1
Outline: as §1

SpBzz1-D1 = molecular target: SpBzz1-D1
Outline: as §1

SpBzz1-D2 = molecular target: SpBzz1-D2
Outline: as §1

SpCyk3 = molecular target: SpCyk3
Outline: as §1

SpHof1 = molecular target: SpHof1
Outline: as §1

SpHof1-2 = molecular target: SpHof1-2
Outline: as §1

SpHof1-3 = molecular target: SpHof1-3
Outline: as §1

SpHse1 = molecular target: SpHse1
Outline: as §1

SpLsb1 = molecular target: SpLsb1
Outline: as §1

SpLsb4 = molecular target: SpLsb4
Outline: as §1

SpMyo1 = molecular target: SpMyo1
Outline: as §1

SpNbp2 = molecular target: SpNbp2
Outline: as §1

SpPex13 = molecular target: SpPex13
Outline: as §1

SpRvs167 = molecular target: SpRvs167
Outline: as §1

SpSla1-D1-D2 = molecular target: SpSla1-D1-D2
Outline: as §1

SpSla1-D3 = molecular target: SpSla1-D3
Outline: as §1

For TKHKAPPPPPPTAET, the “SPOT peptide array binding signal intensity” value (AgAbp1) was 1, the “SPOT peptide array binding signal intensity” value (AgBbc1) was at most 0 and the “SPOT peptide array binding signal intensity” value (AgBem1-D1) was at most 0. For the same binder, the “SPOT peptide array binding signal intensity” value (AgBzz1-D1) was 2000, the “SPOT peptide array binding signal intensity” value (AgBzz1-D2) was 338 and the “SPOT peptide array binding signal intensity” value (AgCyk3) was at most 0. For the same binder, the “SPOT peptide array binding signal intensity” value (AgFus1) was at most 0, the “SPOT peptide array binding signal intensity” value (AgHof1) was at most 0 and the “SPOT peptide array binding signal intensity” value (AgHse1) was 4. For the same binder, the “SPOT peptide array binding signal intensity” value (AgLsb1) was at most 0, the “SPOT peptide array binding signal intensity” value (AgLsb4) was at most 0 and the “SPOT peptide array binding signal intensity” value (AgMyo5) was 21.8. The “SPOT peptide array binding signal intensity” value (AgNbp2) was 39.5, the “SPOT peptide array binding signal intensity” value (AgRvs167) was 4 and the “SPOT peptide array binding signal intensity” value (AgSho1) was at most 0. For the same binder, the “SPOT peptide array binding signal intensity” value (AgSla1-D1-D2) was 3, the “SPOT peptide array binding signal intensity” value (AgSla1-D3) was 774 and the “SPOT peptide array binding signal intensity” value (CaAbp1-D1) was 12. For the same binder, the “SPOT peptide array binding signal intensity” value (CaAbp1-D2) was at most 0, the “SPOT peptide array binding signal intensity” value (CaBbc1) was at most 0 and the “SPOT peptide array binding signal intensity” value (CaBem1-D1) was 42.5. For the same binder, the “SPOT peptide array binding signal intensity” value (CaBzz1-D1) was 4620, the “SPOT peptide array binding signal intensity” value (CaBzz1-D2) was 3490 and the “SPOT peptide array binding signal intensity” value (CaCyk3) was 1. The “SPOT peptide array binding signal intensity” value (CaFus1) was 4.5, the “SPOT peptide array binding signal intensity” value (CaHof1) was 1 and the “SPOT peptide array binding signal intensity” value (CaHse1) was 5.5. For the same binder, the “SPOT peptide array binding signal intensity” value (CaLsb1) was at most 0, the “SPOT peptide array binding signal intensity” value (CaLsb4) was at most 0 and the “SPOT peptide array binding signal intensity” value (CaMyo5) was 0.25. For the same binder, the “SPOT peptide array binding signal intensity” value (CaNbp2) was at most 0, the “SPOT peptide array binding signal intensity” value (CaRvs167) was at most 0 and the “SPOT peptide array binding signal intensity” value (CaRvs167-3) was 4. For the same binder, the “SPOT peptide array binding signal intensity” value (CaSho1) was at most 0, the “SPOT peptide array binding signal intensity” value (CaSla1-D1-D2) was 6.5 and the “SPOT peptide array binding signal intensity” value (CaSla1-D3) was at most 0. The “SPOT peptide array binding signal intensity” value (ScAbp1) was 1.5, the “SPOT peptide array binding signal intensity” value (ScBbc1) was at most 0 and the “SPOT peptide array binding signal intensity” value (ScBem1-D1) was 3. For the same binder, the “SPOT peptide array binding signal intensity” value (ScBzz1-D1) was 5910, the “SPOT peptide array binding signal intensity” value (ScBzz1-D2) was 5 and the “SPOT peptide array binding signal intensity” value (ScCyk3) was at most 0. For the same binder, the “SPOT peptide array binding signal intensity” value (ScFus1) was 18, the “SPOT peptide array binding signal intensity” value (ScHof1) was at most 0 and the “SPOT peptide array binding signal intensity” value (ScHse1) was at most 0. The “SPOT peptide array binding signal intensity” value (ScLsb1) was 0.25, the “SPOT peptide array binding signal intensity” value (ScLsb2) was at most 0 and the “SPOT peptide array binding signal intensity” value (ScLsb3) was at most 0. The “SPOT peptide array binding signal intensity” value (ScLsb4) was at most 0, the “SPOT peptide array binding signal intensity” value (ScMyo3) was 160 and the “SPOT peptide array binding signal intensity” value (ScMyo5) was 112. For the same binder, the “SPOT peptide array binding signal intensity” value (ScNbp2) was 3.5, the “SPOT peptide array binding signal intensity” value (ScPex13) was 0.75 and the “SPOT peptide array binding signal intensity” value (ScRvs167) was 1.5. The “SPOT peptide array binding signal intensity” value (ScSho1) was 2.5, the “SPOT peptide array binding signal intensity” value (ScSla1-D1-D2) was at most 0 and the “SPOT peptide array binding signal intensity” value (ScSla1-D3) was 4. The “SPOT peptide array binding signal intensity” value (SpAbp1-D1) was at most 0, the “SPOT peptide array binding signal intensity” value (SpBbc1) was 2 and the “SPOT peptide array binding signal intensity” value (SpBzz1-D1) was 240. The “SPOT peptide array binding signal intensity” value (SpBzz1-D2) was 6.25, the “SPOT peptide array binding signal intensity” value (SpCyk3) was 0.5 and the “SPOT peptide array binding signal intensity” value (SpHof1) was 1. For the same binder, the “SPOT peptide array binding signal intensity” value (SpHof1-2) was at most 0, the “SPOT peptide array binding signal intensity” value (SpHof1-3) was at most 0 and the “SPOT peptide array binding signal intensity” value (SpHse1) was at most 0. For the same binder, the “SPOT peptide array binding signal intensity” value (SpLsb1) was 0.5, the “SPOT peptide array binding signal intensity” value (SpLsb4) was at most 0 and the “SPOT peptide array binding signal intensity” value (SpMyo1) was 215. The “SPOT peptide array binding signal intensity” value (SpNbp2) was 14.5, the “SPOT peptide array binding signal intensity” value (SpPex13) was at most 0 and the “SPOT peptide array binding signal intensity” value (SpRvs167) was at most 0. The “SPOT peptide array binding signal intensity” value (SpSla1-D1-D2) was 2 and the “SPOT peptide array binding signal intensity” value (SpSla1-D3) was 1.
